Source: PubChem (several laboratories)
D1 mod – D1 CRE-luciferase signal change, two-sided – cell-based, HEK293 D1, dopamine EC30, D1 allosteric modulator project, primary screen. D(1A) dopamine receptor (Homo sapiens), P21728. dopamine EC30 potentiation; actives deviate in either direction. B-score at 10 µM. 58,000 compounds, 5.9% hits;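 active = luminescence count or its row- and column-corrected plate score outside the 99.7% band of the plate's sample wells, on either side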
Target sequence (P21728 whole entry, looked up): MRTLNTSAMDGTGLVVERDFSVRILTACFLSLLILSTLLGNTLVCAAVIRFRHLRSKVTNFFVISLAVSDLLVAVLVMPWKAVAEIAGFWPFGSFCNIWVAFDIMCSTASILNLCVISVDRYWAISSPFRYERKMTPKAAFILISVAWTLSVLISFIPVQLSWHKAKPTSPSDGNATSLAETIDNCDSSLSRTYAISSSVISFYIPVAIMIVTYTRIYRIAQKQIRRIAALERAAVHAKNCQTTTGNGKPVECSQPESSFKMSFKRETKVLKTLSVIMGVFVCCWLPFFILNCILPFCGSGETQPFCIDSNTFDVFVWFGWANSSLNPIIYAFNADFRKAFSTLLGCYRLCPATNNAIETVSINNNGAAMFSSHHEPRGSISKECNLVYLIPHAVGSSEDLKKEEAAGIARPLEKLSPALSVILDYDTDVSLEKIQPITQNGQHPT
EphB4 ephrin blk – EphB4-ephrin-B2 interaction antagonists, primary screen, biochemical, TNYL-RAW peptide probe, fluorescence polarization | 97,000 compounds, 0.15% hits | inhibition, % at 7 µM | EphB4 LBD / TNYL-RAW-Alexa532 peptide | Ephrin type-B receptor 4 (Homo sapiens), P54760;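 active = inhibition above the screen-wide mean inhibition plus 3 SD, cut at about 15% in these data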;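 also: 0% = DMSO wells and 100% = excess unlabeled TNYL-RAW peptide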
DAT uptake mod – changed hDAT dopamine uptake under cocaine IC80, either direction, primary screen, cocaine antagonist project, cell-based, LLC-PK1 hDAT, [14C]-dopamine uptake, MLSMR | AID 449768, 2010 | LLC-PK1 hDAT cells, [14C]-dopamine uptake with cocaine IC80; actives deviate in either direction | 110,000 compounds, 1.3% hits | B-score at 10 µM;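 active = Z score or B-score, a plate-position-corrected score, falls beyond the plate's 99.7% confidence bounds, in either direction; inactive = both scores lie inside the 99.7% bounds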;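 also: scored against the spread of the other compound wells on the same plate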
D1 PAM confirm – D1 receptor positive allosteric modulators, retest, confirmation, cell-based, HEK293 D1, CRE-luciferase, duplicate; dopamine EC30 potentiation; active compounds read high; shares compounds with D1 mod; 2,200 compounds, 88% hits; luminescence at 10 µM;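 active = luminescence in either of two replicates above the same-plate mean plus 3 SD of the low-dose dopamine control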
D1 no dopamine – D1 receptor agonism without dopamine, confirmation, mechanism study for D1 allosteric modulator project, cell-based, HEK293 D1, CRE-luciferase, secondary assay 1 | shares compounds with D1 mod | 1,900 compounds, 0.8% hits | luminescence, no dopamine; active compounds read high | luminescence at 10 µM; in the data active = luminescence above about 3900
Isoprot counter – isoproterenol response counter-screen activity for D1 modulators; shares compounds with D1 mod; HEK293 D1 CRE-luciferase, isoproterenol EC30 counter-screen; calls only at 10 µM; 2,200 compounds, 63% hits;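 active = luminescence in either replicate above plate mean of wells with a partly effective reference agonist dose plus 3 SD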;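 also: isoproterenol raises cAMP through native beta-adrenoceptor Gs so signal bypasses D1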
Starred values were filed as active, the others as inactive; i = inactive; x = not tested or not shown; + = active, no number. This is one part of a sample in which hits are shown more often than they occur.

SMILES	D1 mod	EphB4 ephrin blk	DAT uptake mod	D1 PAM confirm	D1 no dopamine	Isoprot counter
NC(=O)NC(CCC(=O)O)C(=O)O (stereo unspecified)	x	x	-2.1	x	x	x
CCCCOc1ccc(CC(=O)NO)cc1	33*	x	0.42	18936*	x	+
Cc1cccc(N(C(=O)Nc2ccccc2)C2=NCC(C)S2)c1 (stereo unspecified)	5.1*	3	0.57	6412*	x	+
Cc1ccc(C)c(S(=O)(=O)NCC(=O)Nc2sc3c(c2C(N)=O)CCC(C)C3)c1 (stereo unspecified)	x	3	1.5	x	x	x
C/C(Cl)=C\Cn1c(Nc2ccccc2)nc2c1c(=O)n(C)c(=O)n2C	14*	-2	-0.22	11964*	x	+
CCOc1ccc(S(=O)(=O)Nc2ccc3c(c2)OCO3)c2cccnc12	4.8*	6	-0.012	9784*	1612	+
O=C(COc1ccc(-c2ccccc2)cc1)N1CCN(S(=O)(=O)Cc2ccccc2)CC1	x	-6	-0.71	x	x	x
O=C(Cc1coc(-c2ccc(F)cc2)n1)NCc1ccccc1	0.71	x	1.1	x	x	x
CCN(C#N)c1nc(NC(C)C)nc(NC(C)C)n1	9.7*	7	0.0098	22184*	1544	+
Cc1ccc2cccc(S(=O)(=O)Nc3ccc4c(c3)OCO4)c2n1	-0.014	5	0.47	x	x	x
COc1cc2c(cc1OC)C(C)N(C(=O)c1cc3n(n1)C(C(F)(F)F)CC(c1ccco1)N3)CC2 (stereo unspecified)	6*	-5	2.2	12888*	1708	+
COc1cccc(-c2ccc(=O)n(CC(=O)Nc3cc4c(cc3NC(C)=O)OCCO4)n2)c1	-0.33	2	0.45	x	x	x
Cc1ccc2nc3c(cc(C#N)c(=O)n3CCN3CCOCC3)c(=O)n2c1	-1.5	x	x	x	x	x
CCSc1nc(-c2cccs2)nc2c1c(=O)n(C)c(=O)n2C	0.52	x	x	x	x	x
CN(C)c1nc(N)nc(CSc2n[nH]c(-c3ccccc3)n2)n1	7.8*	3	-0.024	9244*	1568	+
CSc1cccc(NC(=O)C(C)NS(=O)(=O)c2ccc(F)cc2)c1 (stereo unspecified)	x	1	-0.4	x	x	x
N#Cc1nc(-c2cccs2)oc1NCCc1ccccc1	12*	0	-0.76	14100*	1620	+
Cc1c(C(=O)NCC(C)C)sc2nc(-c3ccc(F)cc3)cn12	0.17	x	-0.48	x	x	x
CC1=C(C(=O)OCc2ccccc2)C(c2ccc(-c3ccccc3)cc2)NC(=O)N1CCCCCC(=O)O (stereo unspecified)	x	x	1.6	x	x	x
C=CCSc1nc(N)c2c(C)c(C)sc2n1	4.9*	x	-0.44	18248*	1540	+
COc1ccc(-c2n[nH]c(C)c2-c2ccc(Cl)cc2)c(O)c1	x	5	0.26	x	x	x
COc1ccc(C2CC(c3cccs3)=NN2C(=O)CSc2nc3c(cnn3-c3ccccc3)c(=O)[nH]2)cc1 (stereo unspecified)	x	x	1.2	x	x	x
CCCCOc1ccc(C(=O)NC)cc1	-0.064	0	0.92	x	x	x
CCO[C@@H]1OC(C(=O)N2CCN(Cc3ccccc3)CC2)=C[C@H](c2coc3ccccc3c2=O)[C@H]1CCCO	x	x	0.038	x	x	x
Cc1ccc(C)c(OCC(O)CN2CCCCC2C)c1 (stereo unspecified)	-6*	-6	0.41	x	x	x
SMILES	D1 mod	EphB4 ephrin blk	DAT uptake mod	D1 PAM confirm	D1 no dopamine	Isoprot counter
O=C(Nc1ccccc1)C1=C[C@@H](c2ccc(C(F)(F)F)cc2)C[C@@H](OCc2ccc(CO)cc2)O1	x	x	-0.056	x	x	x
O=C(O)Cc1coc(-c2ccc(F)cc2)n1	-0.0029	-9	-8.5*	x	x	x
O=C(O)COc1c(-c2ccccc2)oc2ccccc2c1=O	x	6	0.69	x	x	x
Cc1ccc(-c2nnc(N3CCCCC3)c3ccccc23)cc1S(=O)(=O)NCC1CCCO1 (stereo unspecified)	x	-2	0.85	x	x	x
COc1ccc(C2CCCN2C(=O)Nc2ccc(Cl)cc2)cc1OC (stereo unspecified)	x	-9	0.3	x	x	x
CCc1nnc(NS(=O)(=O)c2ccc(NC(=S)NC(=O)/C=C/c3ccc(C(C)C)cc3)cc2)s1	x	-1	1.5	x	x	x
Cc1nc2c(C(=O)O)cnn2c(C)c1Cc1ccccc1F	-0.59	x	0.21	x	x	x
CC(C)Cc1nc(N2CCN(C(=O)C(C)C)CC2)c(C#N)c2c1CCC2	4.5*	-7	1.7	7400*	1544	i
Cc1nc(N2CCCCC2)c2sc(=S)n(C)c2n1	8.2*	-5	-0.93	12412*	27240*	+
Cc1ccccc1Cn1cnc2c(cnn2C(C)(C)C)c1=O	2.1	-8	0.33	x	x	x
C=CC[C@@H]1C=C(C)C[C@H](C)C[C@H](OC)[C@H]2O[C@@](O)(C(=O)C(=O)N3CCCC[C@H]3C(=O)O[C@H](/C(C)=C/[C@@H]3CC[C@@H](O)[C@H](OC)C3)[C@H](C)[C@@H](O)CC1=O)[C@H](C)C[C@@H]2OC	x	x	0.92	x	x	x
CC(C)(C)CN1C(=O)C(=O)NC[C@@H]1CCCCN	x	x	-0.76	x	x	x
Cc1ccc(S(=O)(=O)N=Nc2c(O)[nH]c3ccccc23)cc1	x	-3	0.0022	x	x	x
C=CCn1cc(C(=O)NCc2cccnc2)c(=O)c2cc(S(=O)(=O)N(CC)CC)ccc21	2.8*	-7	2	9940*	1684	+
N#Cc1sc2nc3c(c(-c4ccco4)c2c1N)CCCC3	9.6*	0	0.37	12060*	1392	+
Cc1c(C(=O)/C=C/c2cccs2)oc2ccc(F)cc12	x	2	0.096	x	x	x
CCOC(=O)C1CCCN(C(=O)c2cnn3c(C(F)(F)F)cc(-c4ccccc4)nc23)C1 (stereo unspecified)	-1.3	-2	-0.019	x	x	x
COc1ccc(Nc2nc(NCCO)nc(OC)n2)cc1	x	-1	-0.57	x	x	x
CCOc1ccccc1C(=O)NCc1ccc2c(c1)OCO2	2.6	1	-0.36	x	x	x
COc1cccc(-c2nn3c(-c4cc(C)[nH]n4)nnc3s2)c1	3.4*	-2	-0.36	6292*	2016	i
Cc1ccccc1OCCCN1CCCC1	-0.96	-2	-0.35	x	x	x
COc1ccc(CCNC(=O)CSc2nc3cc(Cl)ccc3o2)cc1OC	x	3	-1	x	x	x
COc1cccc(-c2nnc3sc(-c4ccccn4)nn23)c1	1.5	4	0.33	x	x	x
CCOC(=O)c1cc(-c2ccc(C)o2)nn1CCC#N	5.6*	x	0.15	19640*	1728	+
